Compounds with a hit are over-represented: about 2.6% of the library has one in this group of screens.
Cruzain noTriton – inhibitors of Trypanosoma cruzi cruzain without detergent. P25779. purified cruzain, Z-FR-AMC fluorescence, no detergent. Potency, µM, inactives show max response, negative = inhibition, usual class: inhibitors. 200,000 tested, 2.3% active;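 further: plate controls were enzyme without inhibitor for no effect and buffer without enzyme for full effect; nearly all actives have a fitted effect of over 40% in size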
Target sequence (P25779 123-467 limits assumed): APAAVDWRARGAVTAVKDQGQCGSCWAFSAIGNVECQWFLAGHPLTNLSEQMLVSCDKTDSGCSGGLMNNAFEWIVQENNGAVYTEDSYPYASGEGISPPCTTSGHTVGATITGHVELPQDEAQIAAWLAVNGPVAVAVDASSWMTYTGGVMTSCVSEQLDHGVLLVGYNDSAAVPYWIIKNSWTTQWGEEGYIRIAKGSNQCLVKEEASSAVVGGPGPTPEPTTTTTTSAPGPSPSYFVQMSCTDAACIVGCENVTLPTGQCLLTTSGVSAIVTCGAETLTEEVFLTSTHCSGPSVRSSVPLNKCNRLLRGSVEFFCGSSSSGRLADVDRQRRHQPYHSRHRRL
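Purified cruzain at 1.5 nM, pre-incubated 15 min with compound at room temperature in 100 mM sodium acetate pH 5.5, 5 mM DTT, 0.00005% Triton X-100. Reaction started with 2 uM Z-FR-AMC; AMC fluorescence increase over 60 s gives rate.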
Cruzain Triton – blocks cruzain activity in presence of Triton detergent. purified cruzain, Z-FR-AMC fluorescence, 0.01% Triton. AID 1478. Potency, µM, inactives show max response, negative = inhibition, usual class: inhibitors. 200,000 tested, 0.43% active. P25779;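 further: plate controls were neutral wells for no effect and buffer without enzyme for full effect; nearly all actives have a fitted effect of over 40% in size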
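15 min RT preincubation of 1.5 nM cruzain with compound, then 2 uM Z-FR-AMC added; kinetic AMC fluorescence, 60 s delta. Triton X-100 0.01%, pH 5.5.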
An asterisk follows results filed as active; ? = inconclusive; ! = not confirmed by another sample. The call rests on the fitted dose curve; in most records, active means well fitted curve in the direction sought with a large enough effect; inconclusive means small, poorly fitted or top-dose-only effect, or another doubt; inactive means no such curve, though single readings can be large; an effect the other way counts as inactive or inconclusive. Potency means the concentration at half of the fitted maximal effect.

SMILES	Cruzain noTriton	Cruzain Triton
COc1ccc(Nc2cc(C(=O)NCc3ccco3)c3ccccc3n2)cc1	12.6µM*	-6.7%
Cc1cc(O)ccc1Nc1nc(-c2sc(N)nc2C)cs1	?	-20.1%
COc1ccc(-n2nc3ccc(NC(=O)c4cc5ccccc5o4)cc3n2)cc1Cl	-1.4%	8.0%
COc1ccccc1NS(=O)(=O)c1cccc(C(=O)N/N=C/c2cn(-c3ccccc3)nc2-c2ccccc2)c1	12.6µM*	-5.1%
CC(=O)c1ccc(NS(=O)(=O)c2ccc(-n3cccn3)cc2)cc1	-12.4%	-7.9%
CCOc1cc(NC(=S)Nc2cccc(OC)c2)c(OCC)cc1NC(=O)c1ccc(C)cc1	?	-1.3%
Cn1c(N)c(C(=O)COC(=O)c2cc(-c3ccccc3)nc3ccccc23)c(=O)n(C)c1=O	?	0.1%
COc1ccc(N2CCN(S(=O)(=O)c3ccc(Cl)c(C(F)(F)F)c3)CC2)cc1	15.8µM*	4.2%
CCN(CC)c1nn2c(=O)c(C(=O)NCc3ccccc3Br)cnc2s1	-20.8%	-22.0%
CCCOc1ccccc1C(=O)N1CCCCC1CCN1CCCCC1 (configuration not stated)	-13.2%	-1.2%
c1ccc(-n2nnnc2-n2cnc3ccccc32)cc1	8.0%	3.1%
O=S(=O)(c1ccc2nc(Nc3ccc(F)cc3)ccc2c1)N1CCCC1	-4.1%	0.9%
CCn1nnc(NC(=O)c2ccc(-c3ccc(Cl)cc3)o2)n1	-15.1%	-8.9%
COc1ccc(CN2C(=O)N(c3ccc(F)cc3)C(=O)C2CC(=O)Nc2ccccc2)cc1 (configuration not stated)	-7.3%	-4.5%
CN(c1ccccc1)S(=O)(=O)c1ccc(NC(=S)NC(=O)C2CC2)cc1	-26.4%	-5.0%
Cc1cc(C(=O)CSc2nnc(-c3ccco3)o2)c(C)n1CC1COc2ccccc2O1 (configuration not stated)	?	0.6%
CC1c2nc3ccccc3n2C(CC(=O)NCc2ccccn2)C(=O)N1Cc1ccccc1 (configuration not stated)	12.6µM*	-7.4%
COc1cccc(-c2nc(CS(=O)(=O)CC(=O)NCc3ccc(C)cc3)c(C)o2)c1	?	-2.5%
COc1ccccc1NC(=O)CSc1ncc2c(n1)-c1cc(Cl)ccc1N(Cc1ccccc1)S2(=O)=O	6.31µM*	-2.2%
O=C(O)[C@@H](c1ccccc1)[C@@H](C(=O)O)c1ccccc1	2.3%	-2.5%
COc1ccc(-c2nc3cnc(N(C)C)nc3n(CCC#N)c2=O)cc1	-1.4%	4.0%
Cc1nn(-c2ccccc2)c(N2CCCCC2)c1/C=N/O	-9.1%	0.7%
CN1C(=O)C2(c3ccccc31)N(c1ccccc1)C(=O)CS2(=O)=O (configuration not stated)	?	0.4%
COc1ccccc1NS(=O)(=O)c1cccc(C(=O)N/N=C/c2c(C)nn(-c3ccccc3)c2N2CCCC2)c1	-12.6%	-3.9%
Nc1ccncc1	3.55µM*!	3.16µM*!
SMILES	Cruzain noTriton	Cruzain Triton
COc1ccc(/C=C2\CCCC3C2=NC(=S)NC3c2ccc(OC)cc2)cc1 (configuration not stated)	25.1µM*	-5.0%
Cc1cccc(CSc2ccc3nnc(-c4cccs4)n3n2)c1	31.6µM*	-4.0%
COc1ccc(NS(=O)(=O)c2ccc(OC)c(N(C)S(=O)(=O)c3ccc(Cl)cc3)c2)cc1	-20.8%	-1.1%
O=C(/C=C/c1ccco1)Nc1ccc(Cl)c(-c2nc3cc(Cl)ccc3o2)c1	?	-8.8%
O=C(Nc1nc(-c2ccc3c(c2)OCCO3)cs1)c1ccc(S(=O)(=O)N2CCCCC2)cc1	12.6µM*	-0.7%
Cn1c(=O)c2ncn(CC(=O)Nc3ccc4c5c(cccc35)CC4)c2n(C)c1=O	12.6µM*	12.6µM*
COc1ccc(/C=C/c2nnc(NC(=O)COc3ccc(C)cc3)s2)cc1	?	-2.6%
COc1ccc(-c2nc3c(c(=O)[nH]c(=O)n3Cc3ccccc3)n2C)cc1	-8.5%	1.5%
COc1ccc(N=C2C(=Nc3ccc(OC)cc3)N(c3ccccc3)C(=S)N2C(=O)c2ccc(Cl)cc2)cc1	3.98µM*	-2.6%
CCC(SC1=N/C(=C/c2ccccc2)C(=O)N1c1ccccc1)C(=O)Nc1cc(C)on1 (configuration not stated)	31.6µM*	-1.3%
COc1ccc(-c2c3c(=O)n(C)c(=O)n(C)c3c3n2-c2ccccc2NC3c2ccco2)cc1 (configuration not stated)	-8.0%	-3.2%
C=CCNC(=O)c1ccc(-c2nc(-c3ccc(Cl)cc3Cl)cs2)cc1	-14.9%	3.5%
C[C@H](NC(=O)OC(C)(C)C)c1nnc(SCc2c(F)cccc2Cl)o1	-5.1%	-2.2%
Cc1oc(C)c2c(=O)cc(-c3ccc4c(c3)OCO4)cc(OC(=O)c3cccc(Cl)c3)c12	?	-4.4%
Cc1cc(C(=O)CSc2nnc(-c3ccc(F)cc3)o2)c(C)n1CC1COc2ccccc2O1 (configuration not stated)	15.8µM*	5.8%
CN(CCOc1ccc(-c2ccn(S(=O)(=O)c3cccc4ccccc34)n2)cc1)c1ccccn1	25.1µM*	-0.7%
CCCCNc1nc(Oc2ccc(OCCC)nn2)nc(N(C)C)n1	-2.8%	-1.1%
Cc1c(-c2ccccc2)c(=O)oc2c(CN3CCN(C)CC3)c(O)ccc12	?	-21.1%
CCOc1ccc(-c2cc3nc(C4CCN(C(=O)OC(C)(C)C)CC4)c(C(=O)Nc4cccc(Cl)c4C)cn3n2)cc1	7.94µM*	-5.3%
Cc1nc(N)sc1-c1csc(Nc2ccccc2)n1	12.6µM*	25.1µM*
CCOC(=O)c1oc2ccccc2c1NC(=O)C1CCCCC1	-23.7%	7.0%
Cc1ccc(OCC(=O)Nc2ccc(O)c(C(=O)O)c2)cc1C	-8.4%	1.1%
CCCc1ccc(C2Sc3ccccc3NC3=C2C(=O)c2ccccc23)cc1 (configuration not stated)	7.94µM*	-3.5%
O=C(Nc1nnc(CCS(=O)(=O)c2ccc3ccccc3c2)s1)c1cccs1	?	-0.9%
COc1cc(OC)c(/C=N/NC(N)=S)cc1Br	0.251µM*	0.178µM*
SMILES	Cruzain noTriton	Cruzain Triton
COc1ccc(CCn2c(C)cc(C(=O)CSc3nnc(N)s3)c2C)cc1	?	-3.3%
CCOC(=O)C1CCCN(C(=O)c2nn(-c3ccc(OC)cc3)c(=O)c3c2c2ccccc2n3C)C1 (configuration not stated)	29.4%	-8.7%
CC(=O)c1cccc(NC(=O)CSc2nnc3ccc(-c4ccc(C)cc4)nn23)c1	11.6%	-2.4%
CCOC(=O)CSc1nnc([C@H](Cc2ccccc2)NC(=O)OC(C)(C)C)o1	-9.9%	-3.8%
COc1ccc2nc(N3C(=O)/C(=C/c4ccccc4)NC3=S)sc2c1	12.6µM*	-0.6%
CCCn1c(SCC(=O)c2cc(C)n(-c3ccc4c(c3)OCO4)c2C)n[nH]c1=O	?	-5.7%
Cc1nn(C)c(C)c1/C=C1/SC(=S)NC1=O	2.9%	2.2%
COc1ccc(NC(=O)c2ccc3ccccc3n2)cc1S(=O)(=O)Nc1ccccc1Cl	12.6µM*	-2.0%
C/C(=N\Nc1cccc2ccccc12)c1c(O)n(Cc2ccccc2)c(=O)[nH]c1=O	10µM*	-4.8%
COc1ccc(N2CCN(C(=O)c3cc4c(=O)n(Cc5cccnc5)ccc4nc3C)CC2)cc1	-12.4%	-5.8%
O=C(Nc1nc2c(s1)CCCC2)c1ccc(S(=O)(=O)N2CCCc3ccccc32)cc1	?	-1.6%
COc1ccnc(CS(=O)c2nc3ccc(OC(F)F)cc3[nH]2)c1OC (configuration not stated)	-27.2%	?

Source: PubChem
